The list is not random: actives were taken first. Their share in the collection is about 0.93%.
RPL19A-GFP yeast: yeast TOR pathway RPL19A-GFP modulation | S. cerevisiae RPL19A-GFP strain, flow cytometry, 3 h; active compounds read low | percent response vs DMSO, % at 10 µM | 330,000 tested, 0.3% active | AID 2025;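 active means percent response vs DMSO below 50%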;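 further: median channel GFP fluorescence of the barcoded RPL19A-GFP strain; ratio of sample median GFP to plate DMSO average so 100% = DMSO; lower means less RPL19A-GFP as with rapamycin TOR inhibition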
LAP4-GFP MLPCN: alters LAP4-GFP fluorescence in TOR pathway yeast screen | 320,000 tested, 0.34% active | GFP response vs DMSO, % at 10 µM | S. cerevisiae LAP4-GFP multiplex, flow cytometry GFP, 3 h; median GFP as percent of DMSO wells;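 active means GFP response vs DMSO above a set limit, about the screen mean plus 3 SD, cut at about 150% in these data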
CIT2-GFP yeast: modulators of TOR pathway CIT2-GFP in S. cerevisiae | 320,000 tested, 0.065% active | AID 2029 | S. cerevisiae CIT2-GFP strain, flow cytometry, 3 h; 100 means same as DMSO wells | GFP response vs DMSO, % at 10 µM;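 active means GFP response relative to DMSO above a set limit, near the screen mean plus 3 SD, cut at about 150% in these data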;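 further: ratio of well median GFP fluorescence to mean of DMSO wells on the plate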
MEP2-GFP yeast: yeast TOR pathway MEP2-GFP modulation. S. cerevisiae MEP2-GFP strain, flow cytometry GFP, 3 h; 100% = DMSO control level. GFP response vs DMSO, % at 10 µM. 330,000 tested, 0.51% active. AID 2016;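 active means GFP response versus DMSO above a set limit, roughly screen mean plus 3 SD, cut at about 180% in these data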;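 further: median GFP fluorescence of the barcode-gated MEP2-GFP cells per well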
AGP1-GFP MLPCN: alters AGP1-GFP fluorescence in TOR pathway yeast screen. AID 2066. S. cerevisiae AGP1-GFP multiplex flow cytometry, 3 h; GFP as percent of DMSO wells. 320,000 tested, 0.02% active. GFP response vs DMSO, % at 10 µM;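 active means GFP response relative to DMSO above a set limit, near screen average plus 3 SD, cut at about 150% in these data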;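 further: median GFP channel fluorescence of the gated AGP1 strain per well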
LAP4-GFP pick2: second confirmation of modulators of TOR reporter LAP4-GFP in yeast; S. cerevisiae LAP4-GFP strain, flow cytometry GFP, 3 h; shares compounds with LAP4-GFP MLPCN; GFP response vs DMSO, % at 10 µM; 590 tested, 20% active;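 active means GFP signal as percent of the solvent control above about 150%, meaning raised reporter expression, limit read from the data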;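 further: ratio of well median GFP fluorescence to plate DMSO mean so 100% = DMSO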
MEP2 cherry2: reconfirmed MEP2-GFP TOR pathway modulator in yeast; GFP response vs DMSO, % at 10 µM; S. cerevisiae MEP2-GFP strain, flow cytometry GFP, 3 h; shares compounds with LAP4-GFP MLPCN; 590 tested, 10% active;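 active means GFP signal above 150% of the solvent control wells, that is a rise of more than half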;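 further: median channel GFP fluorescence of all gated yeast cells per well; ratio of median GFP to plate DMSO average so 100% = DMSO level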
RPL19A-GFP pick2: second confirmation of modulators of TOR reporter RPL19A-GFP in yeast. shares compounds with LAP4-GFP MLPCN. S. cerevisiae RPL19A-GFP strain, flow cytometry GFP, 3 h; active compounds read low; 100% means same as DMSO wells. GFP response vs DMSO, % at 10 µM. 590 tested, 3% active. AID 2623;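 active means under 65% GFP response relative to DMSO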;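 further: median GFP channel fluorescence per well over the all cells gate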
CIT2 GFP CP2: second confirmation of modulators of TOR reporter CIT2-GFP in yeast; shares compounds with LAP4-GFP MLPCN; GFP response vs DMSO, % at 10 µM; S. cerevisiae CIT2-GFP strain, flow cytometry GFP, 3 h; DMSO control wells read 100%; 590 tested, 8% active; AID 2624;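 active means GFP response vs DMSO above about 150%, limit read from the data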;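 further: median green fluorescence per well over all gated yeast cells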
AGP1 GFP CP2: reconfirmed modulator of AGP1-GFP TOR reporter in yeast; AID 2643; percent response vs DMSO, % at 10 µM; S. cerevisiae AGP1-GFP strain, flow cytometry GFP, 3 h; 590 tested, under 10 active; shares compounds with LAP4-GFP MLPCN;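 active means over 150 percent of DMSO response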;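 further: median GFP channel fluorescence over all cells without mother daughter split; sample median GFP divided by mean DMSO control so 100% equals DMSO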
s288c autofluor: yeast s288c autofluorescence artifact, counter-screen | AID 2757 | fluorescence change (kMESF span) at 33 µM | shares compounds with LAP4-GFP MLPCN | S. cerevisiae s288c, 520 nm autofluorescence, flow cytometry, 3 h; active compounds read high; zero means same as solvent-only cells | 610 tested, under 10 active;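 active means fluorescence span over the dose series, or activity score, above about 33, limit read from the data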
* hit, by the source's call; / = no result given.

SMILES	RPL19A-GFP yeast	LAP4-GFP MLPCN	CIT2-GFP yeast	MEP2-GFP yeast	AGP1-GFP MLPCN	LAP4-GFP pick2	MEP2 cherry2	RPL19A-GFP pick2	CIT2 GFP CP2	AGP1 GFP CP2	s288c autofluor
CC1=NNC(=O)/C1=C\c1cn(-c2ccccc2)nc1-c1cccs1	92	263*	94	108	88	/	/	/	/	/	3
O=Nc1ccc(O)c2ncccc12	94	114	103	105	105	/	/	/	/	/	/
O=C(O)c1ccc(CSc2ncnc3c2cnn3Cc2ccccc2)cc1	97	93	97	98	97	/	/	/	/	/	/
COc1ccc(-c2[nH]nc3c2C2(C(=O)N(CC(=O)O)c4ccccc42)C(C#N)=C(N)O3)cc1OC (stereo unspecified)	98	87	104	96	97	/	/	/	/	/	/
CN(C)C(=O)c1cc(C(=O)c2ccccc2)c[nH]1	110	101	109	108	112	/	/	/	/	/	/
Cc1ccccc1COc1ccc(/C(O)=C2/C(=O)C(=O)N(CCCn3ccnc3)C2c2ccco2)cc1 (stereo unspecified)	116	121	93	120	117	/	/	/	/	/	/
CC(C)NC(=O)NC(=O)CN1C(=O)NC2(CCc3ccccc3C2)C1=O (stereo unspecified)	105	96	103	102	100	/	/	/	/	/	/
O=C(CSc1nnc(NC(=O)c2ccccc2)s1)NCc1ccco1	95	99	97	99	100	/	/	/	/	/	/
Fc1cccc(Nc2ncnc3c2cnn3-c2ccccc2)c1	91	157*	69	99	93	133	103	87	86	88	0
N#C/C(=N\O)c1nc(-c2ccccc2)cs1	101	114	78	99	93	/	/	/	/	/	/
CCOC(=O)C1CCCN(Cc2nc(Cc3cccc(F)c3)no2)C1 (stereo unspecified)	106	88	106	98	100	/	/	/	/	/	/
CC(C)[C@]1(c2ccccc2)ON(c2ccccc2C(F)(F)F)C1=O	94	94	94	94	93	109	103	104	114	108	-0.2
Cc1ccc(NS(=O)(=O)c2ccc(-n3cccn3)cc2)c(C)c1	94	95	94	88	94	/	/	/	/	/	/
COc1ccc(S(=O)(=O)N2CCN(C3CCCCCCC3)CC2)cc1	93	96	102	102	98	/	/	/	/	/	/
CCN(C(=O)COC(=O)Cc1coc2cc(C)ccc12)c1c(N)n(Cc2ccccc2)c(=O)[nH]c1=O	101	110	106	105	104	/	/	/	/	/	/
CC(=O)Nc1ccc(S(=O)(=O)NCC2CCC(C(=O)NCCC3=CCCCC3)CC2)cc1 (stereo unspecified)	99	97	101	106	103	/	/	/	/	/	/
CCSc1nnc2ccc(-c3ccc(OC)c(OC)c3)nn12	97	89	151*	97	111	88	108	107	111	98	/
Nc1nc(Nc2cccc(F)c2)nc(NCCO)c1[N+](=O)[O-]	97	106	103	98	106	/	/	/	/	/	/
COC(=O)CC1=C(C(=O)OC)C(c2ccncc2)C(C#N)=C(N)O1 (stereo unspecified)	102	95	109	107	108	/	/	/	/	/	/
N=c1c(C(=O)NCc2ccc(F)cc2)cc2c(=O)n3ccccc3nc2n1Cc1cccnc1	99	109	101	106	99	/	/	/	/	/	/
O=[N+]([O-])c1ccc(O)c2cccnc12	99	100	111	99	105	/	/	/	/	/	/
CSc1nc(N)nc2c1ncn2CC(=O)NCc1ccc2c(c1)OCO2	91	91	87	86	91	/	/	/	/	/	/
O=C(COc1ccc(Cl)cc1)Nc1ccc(CN2CCOCC2)cc1	97	101	96	97	97	/	/	/	/	/	/
COc1cc(N=c2ssnc2Cl)cc(OC)c1	91	151*	74	90	84	114	110	93	121	96	1
COC(=O)/C(=C/c1c[nH]c2ccccc12)NC(C)=O	107	100	115	113	108	/	/	/	/	/	/
SMILES	RPL19A-GFP yeast	LAP4-GFP MLPCN	CIT2-GFP yeast	MEP2-GFP yeast	AGP1-GFP MLPCN	LAP4-GFP pick2	MEP2 cherry2	RPL19A-GFP pick2	CIT2 GFP CP2	AGP1 GFP CP2	s288c autofluor
Cc1ccc(CN2CCNC(=O)C2CC(=O)N(C)Cc2cnccn2)cc1 (stereo unspecified)	98	95	101	95	97	/	/	/	/	/	/
Cc1cnc(NC(=O)C2=C(O)c3ccccc3S(=O)(=O)N2C)s1	101	104	97	103	90	/	/	/	/	/	/
Cc1ccc(S(=O)(=O)N2[C@@H](c3ccc(Br)cc3)C(C(=O)O)=CC[C@H]2c2ccc(Cl)cc2)cc1	102	99	98	101	102	/	/	/	/	/	/
Nc1nncn1C(=O)CCCOc1ccccc1	92	/	79	94	87	/	/	/	/	/	/
O=C(OCn1nnc2ccccc2c1=O)c1ccco1	94	102	97	101	90	/	/	/	/	/	/
C=CCn1c(C)c(/C=C/c2cc[n+](C)cc2)c2ccccc21	129	171*	241*	286*	117	/	/	/	/	/	5.1
CCn1ccnc1CNC(=O)c1ccc2oc(CCCc3ccccc3)nc2c1	96	97	92	93	95	/	/	/	/	/	/
COc1ccc(OCC(=O)NNC(=S)NC(=O)C2CC2)cc1	110	102	92	107	99	/	/	/	/	/	/
CN(C)S(=O)(=O)c1cccc(C(=O)NCC2CCCCC2)c1	102	119	98	106	108	/	/	/	/	/	/
COc1ccc(-c2cc3cc(C(=O)O)ccn3c2C(=O)c2ccccc2)cc1	101	150*	110	110	106	/	/	/	/	/	0

From PubChem BioAssay
